About 930 (0.24%) of roughly 390,000 compounds were called active. About 5% were inconclusive and are not listed. Calls follow the shape of the dose curve; as a rule, active = well fitted activation curve with a large enough effect; inconclusive = small, poorly fitted or top-dose-only effect; inactive = no such curve, though single readings can be large or run the other way. The entries come from a sample that favours actives as a whole.
Assay: qHTS for Suppressors of FUS Proteinopathy: Primary screen using FUS-linked yeast assay; also: nearly all actives have a fitted effect of over 55% in size;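 as to growth rescue (activation): plate controls were DMSO vehicle for no effect and reference control for full effect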
Settings: S. cerevisiae FUS-expressing, OD600, 24 h; Potency: growth rescue; series mostly up to 76.6 µM; growth rescue (activation): at the top concentration
From the text: Several widespread neurodegenerative diseases, including Alzheimer disease, Huntington disease, Frontotemporal Lobar Degeneration (FTLD) and Amyotrophic Lateral Sclerosis (ALS), share a common pathological feature, namely accumulation of specific protein aggregates in diseased tissue. These diseases which is associated with protein misfolding (proteinopathies) have become increasingly problematic as the population ages and life expectancies are extended. Most proteinopathies are currently incurable, a situation confounded by the fact that the basis of neurodegeneration is generally poorly understood. There exists urgent and significant need to find therapeutics that can inhibit the toxicity associated with protein aggregation. A novel approach to understand the underlying mechanisms of neurodegenerative diseases has recently emerged in which the disease conditions are modeled in the yeast (Saccharomyces cerevisiae), a tractable eukaryotic organism with conserved protein quality control mechanisms. Yeast offers quick and reliable genetic manipulations and can be easily tailored to high-throughput screening (HTS).
For this project, a yeast model of the FUS proteinopathies (a spectrum of neurodegenerative diseases that include ALS and a subtype of FTLD) was generated and employed. The cytoplasmic accumulation of the DNA/RNA-binding protein FUS (also known as TLS) is causative to both familial and sporadic forms of ALS and FTLD. This yeast model recapitulates neuronal pathology by showing severe cytotoxicity associated with cytoplasmic accumulation of FUS aggregates and a specific interaction between FUS and TDP-43, another ALS-associated protein. […] Specifically, the cellular accumulation of misfolded FUS that disrupts RNA homeostasis in both yeast and higher eukaryotes. This model was validated to be suitable for quantitative HTS (qHTS) use for finding genetic or chemical factors that restore growth. […] Identified compounds that inhibits FUS-yeast toxicity is flagged, re-acquired, and validated for further investigation and optimization.
NIH Chemical Genomics Center [NCGC]
NIH Molecular Libraries Probe Production Centers Network [MLPCN]
Assay Submitter (PI): Frank Shewmaker PhD, Uniformed Services University of the Health Sciences
Compound CP55940 was used as the positive control. Column 1 was treated with CP55940 titration from 92uM (final concentration, 1:2 dilution), while Column 2 was treated with top dose 92uM. Columns 3 and 4 were treated with DMSO only as negative control to assess background and noise signal.
Four hundred fifty microliter of cultured yeast (in 20mL rich medium) provided by Dr. Shewmaker lab was incubated at 30C at 99% humidity for 3hr. The culture was then spun down at 4000rpm for 5min and the cell pellet was resuspended in 2mL of Sdmin Media + ALU(330) + 2.5% Raffinose. One hundred microliter of the suspension was added to 900uL of water and OD of the solution was obtained. Twenty mL of responding medium (provided by Shewmaker lab) + 2.5% raffinose was added to ensure cell density of 0.1; the solution was incubated overnight. Working cell solution (FUS-yeast in Sdmi + Sdmi + 1X ALU + 2% galactose media) was prepared (final OD at 0.005) and 3uL was dispensed in a 1536-well Aurora high based clear bottom assay plates. Controls and library compounds (at various final concentrations from 40uM to 0.32uM) were added using a 1536-well pin array using the Kalypsys pin-tool. The plates were then incubated for 24hrs in a cell-culture incubator (30C; 99% humidity). Absorbance at 600nm was then read using the PerkinElmer ViewLux plate reader.
Potency is read from the fitted curve at half-maximal effect.

Growth rescue (activation), inactive:
CCOC(=O)C1CCCN(C(=O)c2ccc3c(c2)sc2nc(-c4ccc(CC)cc4)cn23)C1 (stereo unspecified) 19.2%, CCOC(=O)N1CCC(NC(=O)c2cnn(-c3cccc(C)c3)c2C2CCN(C(=O)OC(C)(C)C)CC2)CC1 18.5%, CC(C)c1ccc(NC(=O)c2ccc3c(O)c(S(=O)(=O)c4ccccc4)c(=O)[nH]c3c2)cc1 -2.38%, O=C(CN1CCOCC1)Nc1c2c(nc3c1CCC3)CCC2 -15.7%, CN1C(=O)c2[nH]nc(-c3ccc(F)cc3)c2C1c1ccccn1 (stereo unspecified) -19.3%, COC(=O)c1cc2occc2n1Cc1nc(-c2ccc(C)cc2)oc1C 17.4%, Cc1oc2ccc(O)c(CN3CCC(C)CC3)c2c1C(=O)Nc1ccccc1 0.0169%, CC(NC(=O)c1cc(Sc2ccc(F)cc2F)nc2ccccc12)c1ccccc1 (stereo unspecified) 23.4%, Cc1ccc(-c2cn3c(n2)sc2cc(C(=O)NCCCc4ccccc4)ccc23)cc1 -10.9%, CCN1CCN(c2cc(C)c3cc(NC(=O)c4cc(Cl)ccc4OC)ccc3n2)CC1 10.2%, Cc1onc(-c2ccc(F)cc2F)c1C(=O)Nc1cccc(C(F)(F)F)c1 8.05%, Fc1ccc(-c2nc(Nc3cccc(Cl)c3)nc3c2COc2ccccc2-3)cc1 -6.76%, CCc1ccc(S(=O)(=O)c2nnn3c2nc(NCc2ccccc2OC)c2cc(Cl)ccc23)cc1 -7.06%, CC(=O)N1CCCc2cc(S(=O)(=O)N3CCC(C(=O)NCc4ccc(F)cc4)CC3)ccc21 2.3%, Cc1c(Cl)cccc1NC(=O)C(=O)NCCc1csc2nc(-c3ccccc3F)nn12 22.4%, COc1ccc(-c2cn3c(n2)sc2cc(C(=O)Nc4ccc(F)cc4)ccc23)cc1 0.0987%, CCOC(=O)c1c(NC(=O)c2ccc(S(=O)(=O)N(CC)CC)cc2)sc2c1CCCCC2 -13.5%, Cc1ccc(C)c(Cn2c(CCCNC(=O)C3CCCCC3)nc3ccccc32)c1 -6.7%, CCN1C(=O)[C@H]2[C@@H](c3ccc(-c4ccc(OC)cc4)cc3)N[C@@](Cc3ccccc3)(C(=O)OC)[C@H]2C1=O -1.62%, CCOc1ccc(C2CC(=O)c3c([nH]c(C(=O)OCc4ccccc4)c3C)C2)cc1 (stereo unspecified) 1.74%, O=C(CSc1nc2nccnc2c(=O)n1CCc1c[nH]c2ccccc12)Nc1ccccc1F -9.63%, CCOC(=O)c1c(NC(C)=O)c2c3c(sc2n1Cc1c(C)cc(C)cc1C)CCCC3 32.1%, COc1ccccc1-c1cc2nc(NCc3cccc(Cl)c3)ccn2n1 33.9%, CCOc1cccc2sc(N3CCN(C(=O)C4CC4)CC3)nc12 4.39%, CCc1ccccc1NC(=O)CSc1nnc(-c2ccccc2)c(-c2ccccc2)n1 31.2%, Cc1ccc(C)c(N2CCN(CCCNC(=O)Nc3ccc(Cl)cc3)CC2)c1 20.1%, Cn1c(=O)[nH]c(=O)c2c1nc(CN(Cc1ccccc1)Cc1ccccc1)n2CCN1CCOCC1 18.2%, Cc1ccc(Cl)cc1N(C)C(=O)C1CCCN(c2ncnc3onc(-c4ccc(F)cc4)c23)C1 (stereo unspecified) 5.26%, CCc1ccc(NC(=O)CCCc2nnc3n(CCCOC)c(=O)c4sccc4n23)cc1 7.44%, CCN(CC)c1ccc(NC(=O)CN2C(=O)c3cccnc3Oc3ccc(Cl)cc32)c(C)c1 5.5%, CN1CCN(C2(CNC(=O)COc3ccc(C(C)(C)C)cc3)CCCCC2)CC1 20.4%, CCOC(=O)N1CCN(S(=O)(=O)c2cc(Br)cc3c2N(C(=O)C2CC2)CC3)CC1 1.43%, Cc1cccc(NC(=O)C2CCCN2S(=O)(=O)c2cccc3nsnc23)c1C (stereo unspecified) 18.3%, O=C(CSc1nccn1C1CCCC1)Nc1cc(C(F)(F)F)ccc1Cl 9.55%, Cc1cc(NC(=O)C2CCC(CNS(=O)(=O)c3ccc(Br)s3)CC2)ccc1Br (stereo unspecified) -10.7%, CC(C)(C)c1ccc(C(=O)Nc2ccc3c(c2)CCCN3C(=O)c2cccs2)cc1 41.4%, Cc1ccc(CNC(=O)CCc2c(C)nc3c(c(C)nn3-c3ccccc3)c2C)cc1 -8.63%, CCN(Cc1ccccc1)S(=O)(=O)c1ccc2c(c1)CCCN2C(C)=O 17.6%, Cc1nnc(N2CCC(C(=O)Nc3ccc(F)cc3)CC2)c2nn(-c3ccc(Cl)cc3)c(C)c12 9.53%, Cc1ccc(-n2ncc(C(=O)N(C)Cc3ccccc3)c2-n2cccc2)cc1 37.3%, COc1ccc(OC)c(-c2csc(-c3c(N)c(C(=O)c4ccccc4)n4ccccc34)n2)c1 14.2%, COC(=O)Cc1csc(/N=C/c2c(O)n(-c3cccc(C(F)(F)F)c3)c(=O)c3ccccc23)n1 -14.2%

Potency, active:
CCCCCN(C(=O)CCC(=O)OCC(=O)NC1CCC(C)CC1)c1c(N)n(CCCC)c(=O)[nH]c1=O (stereo unspecified) 31.6 µM, O=C(CN1CCOCC1)Nc1ccccc1 25.1 µM, O=C(CNC(=O)OCc1ccccc1)Oc1cc2oc(=O)cc(-c3ccccc3)c2cc1Cl 12.6 µM, COc1ccc(NC(=O)C2=CC(c3ccc(OC)c(OC)c3)=NS(=O)(=O)N2C)cc1 31.6 µM

From PubChem BioAssay AID1347120 (National Center for Advancing Translational Sciences (NCATS), 2019)
